The full ranking holds about 16,000 sequences; the median of “rpm ratio (pull-down/input)” is about 0.94, and the highest 2% start at about 1.7. Shown is part of a subset that was picked to be rich in the highest values.
biological target: T1, MBP-FoxP1dN (Mus musculus, UniProt P58462 326-579); assay: PD-seq (MBP pull-down with sequencing); 20 mM Tris-HCl pH 7.5, 100 mM NaCl, 1.5 mM MgCl2, 0.4 uM protein, 0.1 uM dsDNA library, 30 min, room temperature, amylose pull-down; high values mean tight binding; conditions: protein: recombinant; tags: His6-MBP; chain copies: 2; dsDNA, one strand shown
T1 sequence: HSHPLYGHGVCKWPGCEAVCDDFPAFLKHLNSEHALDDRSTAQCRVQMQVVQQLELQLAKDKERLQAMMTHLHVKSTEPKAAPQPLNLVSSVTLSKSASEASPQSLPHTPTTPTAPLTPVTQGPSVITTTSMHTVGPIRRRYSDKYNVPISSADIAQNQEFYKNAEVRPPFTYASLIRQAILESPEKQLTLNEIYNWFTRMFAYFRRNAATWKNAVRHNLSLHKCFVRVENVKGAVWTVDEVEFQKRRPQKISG
How it was run: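 Amylose resin was used to capture complexes formed during 30 min at room temperature in Tris pH 7.5 buffer with NaCl and MgCl2 between 0.4 µM His6-MBP-tagged mouse FoxP3 or FoxP1 fragment lacking the N-terminus, expressed in E. coli, and 0.1 µM Klenow-filled double-stranded degenerate DNA library. After three washes, the DNA was released with proteinase K, barcoded by PCR and sequenced on Illumina. Binding is pooled-replicate reads-per-million enrichment, pull-down over input.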

Sequence | binding signal
GATGATTGTTCTCCCAGCTGATGAATTATTGTGTTCGAGTAAACAAATTTTCCTAATCTTTCTGTTCAAGCGCCATCTAC | 2.1 RPM ratio (pull-down/input)
GATGATTGTTCTCCCAGCTGATGAATTAAATATGTCGAGTAAACAAATTTTCCTAATCTTTCTGTTCAAGCGCCATCTAC | 1.07 RPM ratio (pull-down/input)
GATGATTGTTCTCCCAGCTGATGAATTTTTGTTCTCGAGTAAACAAATTTTCCTAATCTTTCTGTTCAAGCGCCATCTAC | 0.963 RPM ratio (pull-down/input)
GATGATTGTTCTCCCAGCTGATGAATTTCTACGATCGAGTAAACAAATTTTCCTAATCTTTCTGTTCAAGCGCCATCTAC | 0.948 RPM ratio (pull-down/input)
GATGATTGTTCTCCCAGCTGATGAATTGTTCGAGTCGAGTAAACAAATTTTCCTAATCTTTCTGTTCAAGCGCCATCTAC | 1.05 RPM ratio (pull-down/input)
GATGATTGTTCTCCCAGCTGATGAATTATACTGCTCGAGTAAACAAATTTTCCTAATCTTTCTGTTCAAGCGCCATCTAC | 0.951 RPM ratio (pull-down/input)
GATGATTGTTCTCCCAGCTGATGAATTGTTGTTTTCGAGTAAACAAATTTTCCTAATCTTTCTGTTCAAGCGCCATCTAC | 3.52 RPM ratio (pull-down/input)
GATGATTGTTCTCCCAGCTGATGAATTAGACATATCGAGTAAACAAATTTTCCTAATCTTTCTGTTCAAGCGCCATCTAC | 1.06 RPM ratio (pull-down/input)
GATGATTGTTCTCCCAGCTGATGAATTGTGTGTTTCGAGTAAACAAATTTTCCTAATCTTTCTGTTCAAGCGCCATCTAC | 1.57 RPM ratio (pull-down/input)
GATGATTGTTCTCCCAGCTGATGAATTCCCCTCTTCGAGTAAACAAATTTTCCTAATCTTTCTGTTCAAGCGCCATCTAC | 0.821 RPM ratio (pull-down/input)
GATGATTGTTCTCCCAGCTGATGAATTTTTTGACTCGAGTAAACAAATTTTCCTAATCTTTCTGTTCAAGCGCCATCTAC | 0.935 RPM ratio (pull-down/input)
GATGATTGTTCTCCCAGCTGATGAATTACTACTATCGAGTAAACAAATTTTCCTAATCTTTCTGTTCAAGCGCCATCTAC | 1.24 RPM ratio (pull-down/input)
GATGATTGTTCTCCCAGCTGATGAATTCATAAACTCGAGTAAACAAATTTTCCTAATCTTTCTGTTCAAGCGCCATCTAC | 1.07 RPM ratio (pull-down/input)
GATGATTGTTCTCCCAGCTGATGAATTGTAATACTCGAGTAAACAAATTTTCCTAATCTTTCTGTTCAAGCGCCATCTAC | 1.04 RPM ratio (pull-down/input)
GATGATTGTTCTCCCAGCTGATGAATTAGACGGGTCGAGTAAACAAATTTTCCTAATCTTTCTGTTCAAGCGCCATCTAC | 0.832 RPM ratio (pull-down/input)
GATGATTGTTCTCCCAGCTGATGAATTCGGTACATCGAGTAAACAAATTTTCCTAATCTTTCTGTTCAAGCGCCATCTAC | 0.991 RPM ratio (pull-down/input)

Sequence | binding signal
GATGATTGTTCTCCCAGCTGATGAATTGAAAATCTCGAGTAAACAAATTTTCCTAATCTTTCTGTTCAAGCGCCATCTAC | 0.791 RPM ratio (pull-down/input)
GATGATTGTTCTCCCAGCTGATGAATTGCCCAGTTCGAGTAAACAAATTTTCCTAATCTTTCTGTTCAAGCGCCATCTAC | 0.931 RPM ratio (pull-down/input)
GATGATTGTTCTCCCAGCTGATGAATTTCTTTCGTCGAGTAAACAAATTTTCCTAATCTTTCTGTTCAAGCGCCATCTAC | 0.887 RPM ratio (pull-down/input)
GATGATTGTTCTCCCAGCTGATGAATTATGATTATCGAGTAAACAAATTTTCCTAATCTTTCTGTTCAAGCGCCATCTAC | 1.51 RPM ratio (pull-down/input)
GATGATTGTTCTCCCAGCTGATGAATTTGTTTCTTCGAGTAAACAAATTTTCCTAATCTTTCTGTTCAAGCGCCATCTAC | 1.7 RPM ratio (pull-down/input)
GATGATTGTTCTCCCAGCTGATGAATTGGATGTATCGAGTAAACAAATTTTCCTAATCTTTCTGTTCAAGCGCCATCTAC | 1.1 RPM ratio (pull-down/input)
GATGATTGTTCTCCCAGCTGATGAATTAACGAGTTCGAGTAAACAAATTTTCCTAATCTTTCTGTTCAAGCGCCATCTAC | 0.92 RPM ratio (pull-down/input)
GATGATTGTTCTCCCAGCTGATGAATTTGTATACTCGAGTAAACAAATTTTCCTAATCTTTCTGTTCAAGCGCCATCTAC | 2.13 RPM ratio (pull-down/input)
GATGATTGTTCTCCCAGCTGATGAATTACACAGATCGAGTAAACAAATTTTCCTAATCTTTCTGTTCAAGCGCCATCTAC | 1.18 RPM ratio (pull-down/input)
GATGATTGTTCTCCCAGCTGATGAATTTGTTTGGTCGAGTAAACAAATTTTCCTAATCTTTCTGTTCAAGCGCCATCTAC | 2.1 RPM ratio (pull-down/input)
GATGATTGTTCTCCCAGCTGATGAATTCGCAAATTCGAGTAAACAAATTTTCCTAATCTTTCTGTTCAAGCGCCATCTAC | 0.933 RPM ratio (pull-down/input)
GATGATTGTTCTCCCAGCTGATGAATTGCTATTATCGAGTAAACAAATTTTCCTAATCTTTCTGTTCAAGCGCCATCTAC | 1.8 RPM ratio (pull-down/input)
GATGATTGTTCTCCCAGCTGATGAATTTTATGTTTCGAGTAAACAAATTTTCCTAATCTTTCTGTTCAAGCGCCATCTAC | 1.19 RPM ratio (pull-down/input)
GATGATTGTTCTCCCAGCTGATGAATTAGTTTTATCGAGTAAACAAATTTTCCTAATCTTTCTGTTCAAGCGCCATCTAC | 1.02 RPM ratio (pull-down/input)
GATGATTGTTCTCCCAGCTGATGAATTCCAAGGATCGAGTAAACAAATTTTCCTAATCTTTCTGTTCAAGCGCCATCTAC | 0.795 RPM ratio (pull-down/input)
